According to PubChem BioAssay AID1159580 (chemical genetic matrix, 2015):
Values joined by “and” are separate entries in the source; they are usually repeats but may differ in a detail not shown here. Equal values may be shown once. In all, about 5,500 compounds went through this assay and about 2,000 (36%) were called active. Roughly 18% stayed inconclusive and do not appear here. Rule as the data show it: active = normalized growth mostly below about 0.91 (no sharp cut-off); inconclusive = no clear call, values can overlap the other calls; inactive = mostly above about 0.92. Some of the results follow.

Experiment: chemical genetic growth profiling, strain panel (AID 1159580);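 also: tested at 20 µM; growth read once vehicle control cultures reached saturation at 30 °C; 1 = growth at the plate median or of vehicle wells; lower values mean less growth of the strain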
Conditions: S. cerevisiae deletion strains, growth OD

Measured: normalized growth

C/C=C/c1ccc2c(c1)OCO2
inactive: locus YAL013W, strain DEP1, stronger effect = lower value 1.01 | locus YAL021C, strain ccr4, stronger effect = lower value 1.02 | locus YAL026C, strain drs2, stronger effect = lower value 1.02 | locus YAL030W, strain snc1, stronger effect = lower value 1.02 | locus YBL061C, strain skt5, stronger effect = lower value 1.02 | locus YBR009C, strain hhf1, stronger effect = lower value 1.02 | locus YBR021W, strain FUR4, stronger effect = lower value 1.02 | locus YBR023C, strain chs3, stronger effect = lower value 1.02 | locus YBR171W, strain sec66, stronger effect = lower value 1.03 | locus YBR229C, strain ROT2, stronger effect = lower value 1.01 | locus YBR231C, strain swc5, stronger effect = lower value 1.02 | locus YBR279W, strain paf1, stronger effect = lower value 1.02 | locus YCL011C, strain gbp2, stronger effect = lower value 1.01 | locus YCL016C, strain dcc1, stronger effect = lower value 1.02 | locus YCL029C, strain bik1, stronger effect = lower value 1.01 | locus YCL061C, strain MRC1, stronger effect = lower value 1 | locus YCL069W, strain vba3, stronger effect = lower value 1.02 | locus YCR088W, strain abp1, stronger effect = lower value 1.02 | locus YDL005C, strain med2, stronger effect = lower value 1.02 | locus YDL035C, strain GPR1, stronger effect = lower value 1.02 | locus YDL040C, strain nat1, stronger effect = lower value 1.02 | locus YDL074C, strain BRE1, stronger effect = lower value 1.07 | locus YDL101C, strain DUN1, stronger effect = lower value 1.02 | locus YDL134C, strain PPH21, stronger effect = lower value 1 | locus YDL185W, strain tfp1, stronger effect = lower value 0.998 | locus YDL192W, strain arf1, stronger effect = lower value 1.01 | locus YDR001C, strain nth1, stronger effect = lower value 1 | locus YDR069C, strain doa4, stronger effect = lower value 1.04 | locus YDR101C, strain arx1, stronger effect = lower value 1.04 | locus YDR137W, strain rgp1, stronger effect = lower value 0.994 | locus YDR150W, strain NUM1, stronger effect = lower value 1.01 | locus YDR159W, strain sac3, stronger effect = lower value 1.02 | locus YDR162C, strain NBP2, stronger effect = lower value 1 | locus YDR195W, strain ref2 0.988 | locus YDR297W, strain sur2, stronger effect = lower value 1.02 | locus YDR318W, strain mcm21, stronger effect = lower value 0.991 | locus YDR334W, strain swr1, stronger effect = lower value 1.02 | locus YDR335W, strain msn5, stronger effect = lower value 1.02 | locus YDR388W, stronger effect = lower value 1.01 | locus YDR392W, strain spt3, stronger effect = lower value 0.912 | locus YDR502C, strain sam2, stronger effect = lower value 1.01 | locus YEL003W, strain gim4, stronger effect = lower value 1.02 | locus YEL037C, strain rad23, stronger effect = lower value 1.01 | locus YEL061C, strain CIN8 (second series), stronger effect = lower value 1.01 | locus YEL061C, strain CIN8, stronger effect = lower value 1.01 | locus YER015W, strain faa2, stronger effect = lower value 1.01 | locus YER016W, strain bim1, stronger effect = lower value 1.02 | locus YER110C, stronger effect = lower value 1.01 | locus YER111C, strain swi4, stronger effect = lower value 1.01 | locus YER155C, strain BEM2 (second series), stronger effect = lower value 0.997 | locus YER155C, strain BEM2, stronger effect = lower value 1.01 | locus YER167W, strain BCK2, stronger effect = lower value 1.01 | locus YFR010W, strain ubp6, stronger effect = lower value 1.02 | locus YGL078C, strain dbp3, stronger effect = lower value 1.02 | locus YGL086W, strain mad1, stronger effect = lower value 1.05 | locus YGL167C, strain pmr1, stronger effect = lower value 1.02 | locus YGL173C, strain kem1, stronger effect = lower value 1.02 | locus YGL227W, strain vid30, stronger effect = lower value 1.02 | locus YGL240W, strain doc1, stronger effect = lower value 1.01 | locus YGL248W, strain PDE1, stronger effect = lower value 1.02 | locus YGL253W, strain hxk2, stronger effect = lower value 1.02 | locus YGR078C, strain PAC10, stronger effect = lower value 1.01 | locus YGR135W, strain pre9, stronger effect = lower value 1.01 | locus YGR252W, strain gcn5, stronger effect = lower value 0.972 | locus YHR013C, strain ard1, stronger effect = lower value 1.09 | locus YHR027C, strain rpn1, stronger effect = lower value 1.02 | locus YHR030C, strain SLT2, stronger effect = lower value 1.01 and 0.978 | locus YHR079C, strain IRE1 (second series), stronger effect = lower value 1 | locus YHR079C, strain IRE1, stronger effect = lower value 0.98 | locus YHR094C, strain hxt1, stronger effect = lower value 0.994 | locus YHR129C, strain ARP1, stronger effect = lower value 1.01 | locus YHR142W, strain chs7, stronger effect = lower value 1.03 | locus YHR200W, strain rpn10, stronger effect = lower value 1.01 | locus YIL066C, strain RNR3, stronger effect = lower value 1.02 | locus YIL073C, strain SPO22, stronger effect = lower value 1.06 | locus YIL125W, strain kgd1, stronger effect = lower value 1.01 | locus YIR030C, strain dcg1, stronger effect = lower value 0.998 | locus YJL092W, strain hpr5, stronger effect = lower value 1.01 | locus YJL095W, strain BCK1 (second series), stronger effect = lower value 1.02 | locus YJL095W, strain BCK1, stronger effect = lower value 1.02 and 0.98 | locus YJL115W, strain asf1, stronger effect = lower value 1.03 | locus YJL129C, strain trk1, stronger effect = lower value 1.03 | locus YJL134W, strain LCB3, stronger effect = lower value 1.01 | locus YJL154C, strain vps35, stronger effect = lower value 1 | locus YJL164C, strain tpk1, stronger effect = lower value 1.01 | locus YJL166W, strain qcr8, stronger effect = lower value 1.01 | locus YJL168C, strain set2, stronger effect = lower value 1.01 | locus YJL187C, strain SWE1 (second series), stronger effect = lower value 1.03 | locus YJL187C, strain SWE1, stronger effect = lower value 1.01 | locus YJR043C, strain POL32, stronger effect = lower value 1.02 | locus YJR066W, strain TOR1, stronger effect = lower value 0.948
